Out of some 53,000 compounds screened, about 900 (1.7%) showed an effect of 50% or more. Many of the other results were omitted from the sample, so strong results are more common in it than they were.

In this assay the test system is Mycobacterium tuberculosis. Put plainly: Cornell - Phenotypic assay to identify agents that inhibit growth of Mycobacterium tuberculosis. Particulars: 10 mM as filed; unlikely as a test dose. More on the design: scale not given: direction of the effect not stated beside the values. The class given is functional.
As to `COc1ccccc1CCNC(=O)C1CCC(Cn2cnnn2)CC1` (stereo not given), the “Percent Effect” value was 3.007%.
For the molecule `Cc1cnn(CCNCc2csc(C)n2)c1`, the “Percent Effect” value is given as 2.389%.
Next, `COC(=O)c1sccc1S(=O)(=O)NCCc1ccoc1`: 39.87%; `CCc1cc(C(C)Nc2nc(-c3cccnc3)nc3c2CNC3)on1` (stereo not given): 9.073%; `Cc1nc(CN2CCc3nc(N4CCCC4)nc(NC(C)C)c3C2)cs1`: 75.47%.
`c1cnnc(N2CCCC2CNCc2nc3ccccc3o2)c1` (stereo not given): the “Percent Effect” value was determined as 108.2%.
To `COCCn1ccc2c(NC(=O)c3n[nH]c4c3CCCC4)cccc21` belongs 70.2%; to `Cc1c(C(=O)N(C)CC(F)(F)F)nnn1-c1ccc(F)cc1`, 26.05%; to `CC(Cn1cc(Cl)cn1)C(=O)Nc1ccc(CN2CCCCCC2)cc1` (stereo not given), -18.96%.
On to `CC(C)C(Sc1nnnn1C1CC1)C(=O)NCc1ccccc1` (stereo not given), for which the “Percent Effect” value is -5.783%.
For `FC(F)(F)c1cc(-c2cccs2)nc(N2CCN3CCCC3C2)n1` (stereo not given), the “Percent Effect” value worked out at 24.42%.
Take `Cc1cc(C(F)(F)F)nn1CCCNC(=O)C1CCCO1` (stereo not given): the “Percent Effect” value is -51.46%.
As to `COc1ccc(CNC(=O)CNc2cc3c(cc2Cl)OCCO3)cc1`, the “Percent Effect” value is recorded as -25.81%.
Next, `COc1cccc2cc(CNCc3ccnc(N4CCOCC4)c3)oc12`: -7.276%; `CCCNc1ccc(C(=O)NCCc2cccc(Cl)c2)cn1`: -5.958%.
For the molecule `CCCc1cncnc1N1CCC(NCc2ccncc2)CC1`, the “Percent Effect” value was -49.68%.
Take `Cc1ncsc1C(=O)N1CCCC(n2cncn2)C1` (stereo not given): the “Percent Effect” value is -11.33%.
In the case of `Cc1c[nH]c(C2COCCN2C(=O)c2ccc(=O)[nH]n2)n1` (stereo not given), the “Percent Effect” value is 0.9699%.
Next, `COc1ccc(NC(=O)CCc2c(C)nc3cc(O)nn3c2C)cn1`: 65.23%; `COc1ccc(Cc2c(O)nc(SC)n(-c3ccccc3)c2=O)cc1`: -12.72%.
With `COc1ccccc1Nc1nc2c(C)nn(C)c2c(=O)n1C`, the “Percent Effect” value was -35.16%.
Turning to `COc1cccc(N2CCC(N3C[C@@H](NC(C)=O)[C@H](C(C)C)C3)CC2)c1`, the “Percent Effect” value is given as 34.03%.
To `O=S1(=O)C[C@@H]2[C@H](C1)N(Cc1cc(Cl)cc(Cl)c1)CCN2CC1CC1` belongs 85.08%; to `CCCC(C#N)NC(=O)c1cc(Br)c2c(c1)OCCO2` (stereo not given), 14.39%.
As for `CNC(=O)c1ccc(C2CN(C(=O)c3scnc3C)CCO2)nc1` (stereo not given), the “Percent Effect” value came to -17.28%.
As for `O=C(N1CCOCC1)[C@@]12CCO[C@@H]1CCN(C1CCCCC1)C2.O=C(O)C(F)(F)F`, the “Percent Effect” value is reported as -10.99%.
To `Cc1cccc(C2(O)CCN(Cc3ccccc3N3CCCC3)CC2)c1` belongs 33.4%; to `COc1cccc(-c2cc(C(=O)N3N=C(C)CC3(O)C(F)(F)F)[nH]n2)c1` (stereo not given), 58.69%.
Take `CCOc1ccccc1CNC(=O)c1cnn(CC)c1C(F)(F)F`: the “Percent Effect” value is reported as 4.777%.
With `CCCc1nc(N2CCCCC2)c2c(n1)c(C)nn2CC`, the “Percent Effect” value is -11.73%.
Take `Cc1ncncc1-c1ccnc(N)n1`: the “Percent Effect” value is reported as 1.831%.
For the molecule `c1ccc(N(CCn2cncn2)CC2CC2)cc1`, the “Percent Effect” value was determined as -28.11%.
To `CC(C)(C)NC(=O)CNC(=O)Nc1cc(-c2ccccc2)ns1` belongs 38.08%.
With `CCc1cc(N(C)CCC(O)c2ccccc2)n2nccc2n1` (stereo not given), the “Percent Effect” value is on record as -53.72%.
On to `Cc1ccc(-c2cc(N)c(=O)n(CC(=O)NCC3CCCCC3)n2)s1`, for which the “Percent Effect” value amounted to 31.53%.
Regarding `Cc1nc(NCCc2ccccc2)cc(C(=O)N2CCCCC2)n1`, the “Percent Effect” value is -12.22%.
Regarding `Cc1cn2c(n1)CCC(NC(=O)CCOc1cccc(F)c1)C2` (stereo not given), the “Percent Effect” value is 5.433%.
Next, `CN(C)CC(=O)N1CCN(C(=O)c2cccc3[nH]ncc23)CC1`: 11.64%.
`CSCCC(=O)N1CCCC(c2ncc[nH]2)C1` (stereo not given): the “Percent Effect” value stood at 7.779%.
Consider `CC(C)n1nccc1C(=O)N1CCC(c2nnsc2S(C)(=O)=O)CC1`, for which the “Percent Effect” value is on record as 12.35%.
On to `CO[C@@H]1CCN(C(=O)Cc2cccc(F)c2)[C@H]1Cc1cccnc1.O=C(O)C(F)(F)F`, for which the “Percent Effect” value is -8.358%.
To `O=S(=O)(NCCNc1cc(-n2cccn2)ncn1)c1cccs1` belongs -21.67%; to `COC(=O)C(NC(=O)COC1CCCC1)c1cc(F)ccc1F` (stereo not given), 63.8%; to `O=C(O)C(F)(F)F.c1coc(CN2CCCn3c(nnc3Cn3cccc3)C2)c1`, 21.05%.
Turning to `Cc1[nH]ccc1C(=O)N1CCOCC12CCCC2`, the “Percent Effect” value was determined as 102.6%.
To `CN(c1ccc(CNc2ccc(Cl)cn2)cc1)S(C)(=O)=O` belongs 21.91%; to `Cc1cnn(CCNCc2ccc(OCc3ccncc3)cc2)c1`, -5.152%; to `Cc1noc(C(C)Nc2ccc(N3CCOCC3)cc2C)n1` (stereo not given), 61.87%.
`Cc1nc(CNC2CCN(Cc3ccccc3)C2)sc1C` (stereo not given): the “Percent Effect” value is 5.497%.
Take `CC(=O)N1CCC[C@@H](NCc2ccc(F)cc2)[C@@H]1c1ccc(C)s1`: the “Percent Effect” value is recorded as 1.669%.
Regarding `O=C(O)c1ccc(S(=O)(=O)Nc2cnn(CC(F)(F)F)c2)cc1`, the “Percent Effect” value was 41.5%.
As to `O=C(N[C@H]1CN(c2ccncc2)C[C@@H]1C1CC1)C1CCOCC1`, the “Percent Effect” value worked out at 6.471%.
Next, `CCc1cc(=O)[nH]c2nnc(SCC(=O)OC)n12`: -7.031%; `Cc1ccc(CN2CCCC2(C(N)=O)c2cnccn2)c(C)c1` (stereo not given): -1.756%.
`Cn1cccc1CN(C(=O)Cc1cccs1)C1CC1`: the “Percent Effect” value is 91.3%.
Take `Cc1nn(C)c2nc(-c3ccccn3)nc(NCCC3CCCN3C)c12` (stereo not given): the “Percent Effect” value is on record as -44.58%.
For the molecule `CC1CCC(NS(=O)(=O)CC(=O)Nc2ccccc2N2CCCC2)CC1` (stereo not given), the “Percent Effect” value turned out to be 81.68%.
Consider `Cc1nc(NCC2CCOCC2)cc(C2CCN2S(C)(=O)=O)n1` (stereo not given), for which the “Percent Effect” value was 10.58%.
To `O=C(CN1CCCC1Cn1cncn1)Nc1nccs1` (stereo not given) belongs 20.94%; to `COc1ccccc1C1(CNc2nnc(C)c(C)c2C#N)CCOCC1`, -5.763%.
`CC(=O)N1C[C@@H]2CN(S(=O)(=O)C3CC3)CCO[C@@H]2C1`: the “Percent Effect” value is on record as -7.882%.
`COC(=O)COc1c(F)cc(Br)cc1C(C)=O`: the “Percent Effect” value amounted to -28.15%.
Next, `Cc1c(S(=O)(=O)NCC(C)C)cnn1C`: -2.001%; `O=C(O)C(F)(F)F.O=C1CC(c2ccncc2)C2(CCN(C(=O)c3ccc[nH]3)CC2)N1` (stereo not given): -25.12%; `Cn1ncc2c(NCCC34CCCN3CCC4)nc(C3CCCC3)nc21`: 10.87%.
On to `Cc1cc(-c2ccccc2)nc(C2CCCN2S(C)(=O)=O)n1` (stereo not given), for which the “Percent Effect” value is given as -11.27%.
Consider `Cc1cccc(COc2ccc(C(C)NC(=O)CNC(N)=O)cc2)c1` (stereo not given), for which the “Percent Effect” value amounted to 14.07%.
With `CC(Cn1cccn1)NCc1csc(-c2cccs2)n1` (stereo not given), the “Percent Effect” value was 61.96%.
In the case of `O=C(NS(=O)(=O)c1cc(Cl)sc1Cl)c1cccc2c1OCCO2`, the “Percent Effect” value turned out to be 1.673%.
On to `O=C(O)C(F)(F)F.O=C(O)C(F)(F)F.OCCN1CC2(CCN(CC3CC3)CC2)c2ccccc21`, for which the “Percent Effect” value is 53.69%.
On to `CN(Cc1ccc(F)cc1)CC1(O)CCN(C(=O)c2cccs2)C1` (stereo not given), for which the “Percent Effect” value was determined as -44.56%.
Turning to `Cc1noc(NC(=O)c2ccc(OC(F)(F)F)cc2)n1`, the “Percent Effect” value was 104.6%.
`O=C(O)CN1CCOCC(Cc2ccc(Cl)cc2)C1` (stereo not given): the “Percent Effect” value is -49.54%.
As to `CC(C)c1nn(C)c(N(C)C)c1CNC1CCCCNC1=O` (stereo not given), the “Percent Effect” value is listed as 91.87%.
For the molecule `CN([C@@H]1CC[C@@H](N2CCCC2)[C@@H]1O)S(=O)(=O)c1ccccc1`, the “Percent Effect” value was 24.86%.
On to `N#Cc1cc2c(nc1O)CCCCC2`, for which the “Percent Effect” value is -24.16%.
To `Fc1cccc(Nc2nc(N3CCCC3)nc3c2CNCC3)c1` belongs 102.5%; to `CSCCCN1CCN(c2ccc(Cl)cn2)CC1`, 62.54%.
In the case of `Cc1nc(-c2cccc(N3CCC(N4CCCC(C#N)C4)CC3)c2)cs1` (stereo not given), the “Percent Effect” value came to 11.96%.
Next, `CC(C)N1CCC(Cc2cncc(-c3cccc(C(=O)O)c3)n2)CC1`: -33.1%.
With `CSc1[nH]c(=O)c(C(=O)N2CCCC2c2cccs2)cc1C#N` (stereo not given), the “Percent Effect” value was found to be 17.36%.
As to `Cc1ccc(CN2CCOC3(CCCN(c4cccc(F)c4)C3)C2)o1.O=C(O)C(F)(F)F.O=C(O)C(F)(F)F` (stereo not given), the “Percent Effect” value was 65.05%.
For `CC(C)c1cc(C(=O)N2CCN(c3ccncc3)CC2)n(C)n1`, the “Percent Effect” value amounted to 12.8%.
Regarding `Cc1nnc(CN(Cc2cccc(Br)c2)C2CC2)o1`, the “Percent Effect” value stood at 22.14%.
Next, `CCc1ccc(-c2cn3c(C(=O)NCC(C)C(=O)NC)csc3n2)cc1` (stereo not given): 9.06%; `CN(CCc1ncnn1-c1ccccc1Cl)C1CCS(=O)(=O)C1` (stereo not given): -16.6%.
Next, `CN(Cc1cccnc1)[C@@H]1CN(c2ncc(F)cn2)[C@@H]2CCCO[C@H]12`: 19.63%; `CCn1cc(NC(=O)CN2CCC(Oc3ccccc3C)CC2)c(C)n1`: 45.29%.
For `Cc1nc(C)n(CC2CCCN(CCC(=O)Nc3cc(C)on3)C2)n1` (stereo not given), the “Percent Effect” value amounted to -4.464%.
Regarding `Cc1cnc2n(c1=O)C(CC(=O)NCc1ccco1)CS2` (stereo not given), the “Percent Effect” value is 22.84%.
`CNc1snc(C)c1C(=O)N1CCCC(n2cc(C)cn2)C1` (stereo not given): the “Percent Effect” value is reported as -17.18%.
To `CC(C)CNc1cc(-c2c[nH]nc2C2CCN(C(=O)C3CC3)C2)ccn1` (stereo not given) belongs 30.66%; to `CCOC(=O)CNC(=O)c1scnc1C`, 8.54%; to `Cc1ncc(CNC(=O)Cc2ccsc2)c(C2CCCN2C)n1` (stereo not given), 11.73%.
`COc1ccc(C2Nc3cc(Cl)ccc3C3=NCCN32)cc1O` (stereo not given): the “Percent Effect” value was 10.02%.
Consider `Cc1cc(CC(=O)NC2CCCN(Cc3ccccc3)C2=O)n[nH]1` (stereo not given), for which the “Percent Effect” value was found to be -5.186%.
In the case of `Cc1nc[nH]c1CNCc1cccnc1N(C)C1CCCCC1`, the “Percent Effect” value amounted to -125.1%.
On to `CN(C)c1ccc(C(=O)NCCCc2ccccn2)cn1`, for which the “Percent Effect” value is -1.76%.
To `O=C(CN1CC(c2nc(-c3ccco3)no2)C1)NCc1ccc(F)cc1.O=C(O)C(=O)O` belongs 26.13%.
Next, `Cc1cccc(NC(=O)C2CC(=O)n3cnnc3S2)c1` (stereo not given): 107.8%; `COc1cccc(N2CCN(Cc3ncc[nH]3)CC2=O)c1`: -18.02%; `Cc1ccccc1CN1CCOC(c2nccc(CN(C)C)n2)C1` (stereo not given): -48.65%.
To `CC(C)CCN1CCN(CC(=O)Nc2ccc3nsnc3c2)CC1` belongs -1.569%.
With `Cc1cccc(CN2CCCCC23CCNC3)n1.O=C(O)C(F)(F)F.O=C(O)C(F)(F)F` (stereo not given), the “Percent Effect” value is 9.569%.
Take `O=C(NCC1CC1)c1nnc2ccc(Cl)cc2n1`: the “Percent Effect” value was found to be 99.3%.
For `Cc1cccc(CN2C[C@@H]3COC[C@]3(CNC(=O)C3CCC3)C2)c1.O=C(O)C(F)(F)F`, the “Percent Effect” value is reported as 0.1331%.
In the case of `CC(C)(C)c1n[nH]cc1CNC1CCC(OCC(F)(F)F)CC1.Cl` (stereo not given), the “Percent Effect” value amounted to -6.883%.
To `COc1cc(-c2cc(NC3CCCC3)nc3[nH]ccc23)nc(N)n1` belongs 98.19%.
For `CC1(c2ccccc2)CCCN(Cc2cncn2C2CCCC2)C1` (stereo not given), the “Percent Effect” value came out at 105.1%.
On to `CN(C(=O)Cn1nnnc1C(C)(C)C)c1ccccc1`, for which the “Percent Effect” value was found to be -5.466%.

The values are drawn from ChEMBL document CHEMBL3988442, “University of Dundee, Small-Polar-MMV Screening Library” (2021).
